About 7,900 targets were measured; listed, in parts, are those with a hit and a random draw of the rest. About 0.6% of all pairs of compound and target were hits. Unmarked numbers belong to inactive results.
Assays:
Assay in all cases: log2 fold change, soluble protein after heating vs DMSO (PISA); higher = thermal stabilisation; K562 cells, 10 uM, 30 min; active = over 0.2 and 3.5 SD of the protein, either way, in both replicates (recomputed)
[1] = compound: NC(=O)Nc1cc(-c2cccc(F)c2)sc1C(=O)N[C@H]1CCCNC1
How it was run: (§1)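 Values are thermal stability changes relative to control samples and are taken from duplicates. They are stated as log2 fold changes. Before quantification by TMTpro 16plex LC-MS/MS with equalised channel sums, K562 cells at 2×10^6 cells/mL were treated with 10 μM compound for 30 min, heated in aliquots for 3 min across 48°C-58°C, pooled, extracted in PBS with 0.5% NP-40 at 4°C, and centrifuged at 21,000xg for 90 min to give the soluble supernatant.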

[2] = compound: NC(=O)c1cnc(N[C@@H]2CCCC[C@@H]2N)nc1Nc1cccc(-n2nccn2)c1
How it was run: as §1

[3] = compound: NC1(c2ccc(-c3nc4ccn5c(=O)[nH]nc5c4cc3-c3ccccc3)cc2)CCC1
How it was run: as §1

[4] = compound: NCC(=O)Nc1ccc(-n2nc(C(F)(F)F)cc2-c2ccc3c(ccc4ccccc43)c2)cc1
How it was run: as §1

entinostat = compound: Nc1ccccc1NC(=O)c1ccc(CNC(=O)OCc2cccnc2)cc1 [entinostat]
How it was run: as §1

vorinostat = compound: O=C(CCCCCCC(=O)Nc1ccccc1)NO [vorinostat]
How it was run: as §1

citarinostat = compound: O=C(CCCCCCNC(=O)c1cnc(N(c2ccccc2)c2ccccc2Cl)nc1)NO [citarinostat]
How it was run: as §1

silmitasertib = compound: O=C(O)c1ccc2c(c1)nc(Nc1cccc(Cl)c1)c1ccncc12 [silmitasertib]
How it was run: as §1

[5] = compound: O=C1NC(=O)C(c2cnc3ccccn23)=C1c1cn2c3c(cc(F)cc13)CN(C(=O)N1CCCCC1)CC2
How it was run: as §1

[6] = compound: c1cc(OCCN2CCCCC2)cc(-c2n[nH]c3ccc(-c4nnc[nH]4)cc23)c1
How it was run: as §1

entospletinib = compound: c1cn2cc(-c3ccc4cn[nH]c4c3)nc(Nc3ccc(N4CCOCC4)cc3)c2n1 [entospletinib]
How it was run: as §1

Chain of UniProt Q8N1S5 (Q8N1S5 whole entry, looked up): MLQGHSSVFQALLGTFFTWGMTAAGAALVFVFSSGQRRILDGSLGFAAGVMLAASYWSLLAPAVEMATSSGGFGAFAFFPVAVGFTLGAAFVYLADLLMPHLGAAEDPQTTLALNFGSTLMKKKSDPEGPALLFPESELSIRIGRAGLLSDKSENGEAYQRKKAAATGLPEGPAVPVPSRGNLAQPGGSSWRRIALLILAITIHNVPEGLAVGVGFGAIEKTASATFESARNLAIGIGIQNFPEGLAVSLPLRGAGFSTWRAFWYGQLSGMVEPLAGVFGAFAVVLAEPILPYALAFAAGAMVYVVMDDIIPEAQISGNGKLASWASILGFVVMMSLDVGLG
Chain of UniProt Q9Y2W1 (Q9Y2W1 whole entry, looked up): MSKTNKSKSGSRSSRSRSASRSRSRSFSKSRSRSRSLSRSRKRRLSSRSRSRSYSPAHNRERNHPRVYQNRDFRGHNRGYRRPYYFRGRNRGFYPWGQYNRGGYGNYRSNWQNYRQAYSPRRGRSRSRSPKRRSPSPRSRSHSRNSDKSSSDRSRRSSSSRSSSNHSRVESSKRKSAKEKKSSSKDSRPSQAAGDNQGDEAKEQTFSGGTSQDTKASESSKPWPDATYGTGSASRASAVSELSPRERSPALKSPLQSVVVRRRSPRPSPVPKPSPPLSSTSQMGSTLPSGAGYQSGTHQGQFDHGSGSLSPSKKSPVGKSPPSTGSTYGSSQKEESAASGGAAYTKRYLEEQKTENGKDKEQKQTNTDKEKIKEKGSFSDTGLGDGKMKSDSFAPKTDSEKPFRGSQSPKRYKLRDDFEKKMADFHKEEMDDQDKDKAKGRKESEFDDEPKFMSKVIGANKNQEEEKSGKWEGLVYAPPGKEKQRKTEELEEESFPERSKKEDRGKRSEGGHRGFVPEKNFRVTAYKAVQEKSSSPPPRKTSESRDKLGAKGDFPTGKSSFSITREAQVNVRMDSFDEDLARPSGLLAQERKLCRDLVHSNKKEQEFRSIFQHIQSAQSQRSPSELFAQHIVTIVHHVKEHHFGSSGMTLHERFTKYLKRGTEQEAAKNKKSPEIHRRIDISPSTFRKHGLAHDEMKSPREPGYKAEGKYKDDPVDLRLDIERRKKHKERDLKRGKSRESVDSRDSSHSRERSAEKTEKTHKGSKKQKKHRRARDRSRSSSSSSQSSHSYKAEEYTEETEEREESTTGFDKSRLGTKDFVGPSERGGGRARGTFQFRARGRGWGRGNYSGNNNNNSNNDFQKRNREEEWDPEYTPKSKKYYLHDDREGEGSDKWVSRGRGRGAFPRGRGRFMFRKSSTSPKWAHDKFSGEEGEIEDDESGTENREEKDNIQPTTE
Chain of UniProt P02786 (P02786 whole entry, looked up): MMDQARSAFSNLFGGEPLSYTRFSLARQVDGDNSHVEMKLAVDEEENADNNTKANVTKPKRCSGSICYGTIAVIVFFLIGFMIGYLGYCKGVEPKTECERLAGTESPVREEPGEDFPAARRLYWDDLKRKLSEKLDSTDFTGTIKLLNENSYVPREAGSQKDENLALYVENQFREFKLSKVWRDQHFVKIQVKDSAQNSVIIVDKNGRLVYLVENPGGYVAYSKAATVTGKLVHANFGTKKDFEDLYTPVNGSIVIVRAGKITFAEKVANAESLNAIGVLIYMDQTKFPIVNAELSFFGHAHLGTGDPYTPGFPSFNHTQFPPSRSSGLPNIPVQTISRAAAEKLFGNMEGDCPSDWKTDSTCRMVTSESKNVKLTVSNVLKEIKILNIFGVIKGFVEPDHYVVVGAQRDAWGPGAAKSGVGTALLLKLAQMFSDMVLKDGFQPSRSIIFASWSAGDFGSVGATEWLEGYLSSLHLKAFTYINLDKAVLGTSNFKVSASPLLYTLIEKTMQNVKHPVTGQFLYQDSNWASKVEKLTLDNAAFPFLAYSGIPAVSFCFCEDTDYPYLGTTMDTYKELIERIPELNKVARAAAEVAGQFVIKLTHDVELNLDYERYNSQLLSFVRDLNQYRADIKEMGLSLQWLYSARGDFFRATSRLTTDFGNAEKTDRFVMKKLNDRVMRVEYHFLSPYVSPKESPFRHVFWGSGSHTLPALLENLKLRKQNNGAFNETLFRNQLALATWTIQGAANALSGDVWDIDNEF
Chain of UniProt Q9NXE4 (Q9NXE4 whole entry, looked up): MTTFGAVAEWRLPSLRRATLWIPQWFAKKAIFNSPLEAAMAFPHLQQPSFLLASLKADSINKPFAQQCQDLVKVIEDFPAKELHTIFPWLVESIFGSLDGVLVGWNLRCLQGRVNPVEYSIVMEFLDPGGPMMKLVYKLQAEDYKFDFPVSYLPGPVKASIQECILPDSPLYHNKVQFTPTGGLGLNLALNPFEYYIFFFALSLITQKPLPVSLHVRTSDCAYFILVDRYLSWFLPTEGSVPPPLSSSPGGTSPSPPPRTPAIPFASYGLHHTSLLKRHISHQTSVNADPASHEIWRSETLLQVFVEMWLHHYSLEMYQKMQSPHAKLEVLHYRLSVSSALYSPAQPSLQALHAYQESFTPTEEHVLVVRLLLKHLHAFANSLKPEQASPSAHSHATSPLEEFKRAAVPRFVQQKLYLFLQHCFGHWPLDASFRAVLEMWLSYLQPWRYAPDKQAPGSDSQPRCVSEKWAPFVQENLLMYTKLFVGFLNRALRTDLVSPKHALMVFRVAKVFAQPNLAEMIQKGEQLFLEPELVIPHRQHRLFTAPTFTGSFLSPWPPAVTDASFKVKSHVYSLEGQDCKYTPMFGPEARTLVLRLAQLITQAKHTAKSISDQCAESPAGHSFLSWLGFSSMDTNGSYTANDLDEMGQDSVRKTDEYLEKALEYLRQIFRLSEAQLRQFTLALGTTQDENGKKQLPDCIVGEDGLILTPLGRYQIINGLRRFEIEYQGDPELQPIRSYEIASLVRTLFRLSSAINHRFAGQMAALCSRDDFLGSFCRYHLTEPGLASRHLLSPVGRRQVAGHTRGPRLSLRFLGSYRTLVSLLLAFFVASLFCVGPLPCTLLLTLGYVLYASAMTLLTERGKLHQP
Chain of UniProt Q6P1M0 (Q6P1M0 whole entry, looked up): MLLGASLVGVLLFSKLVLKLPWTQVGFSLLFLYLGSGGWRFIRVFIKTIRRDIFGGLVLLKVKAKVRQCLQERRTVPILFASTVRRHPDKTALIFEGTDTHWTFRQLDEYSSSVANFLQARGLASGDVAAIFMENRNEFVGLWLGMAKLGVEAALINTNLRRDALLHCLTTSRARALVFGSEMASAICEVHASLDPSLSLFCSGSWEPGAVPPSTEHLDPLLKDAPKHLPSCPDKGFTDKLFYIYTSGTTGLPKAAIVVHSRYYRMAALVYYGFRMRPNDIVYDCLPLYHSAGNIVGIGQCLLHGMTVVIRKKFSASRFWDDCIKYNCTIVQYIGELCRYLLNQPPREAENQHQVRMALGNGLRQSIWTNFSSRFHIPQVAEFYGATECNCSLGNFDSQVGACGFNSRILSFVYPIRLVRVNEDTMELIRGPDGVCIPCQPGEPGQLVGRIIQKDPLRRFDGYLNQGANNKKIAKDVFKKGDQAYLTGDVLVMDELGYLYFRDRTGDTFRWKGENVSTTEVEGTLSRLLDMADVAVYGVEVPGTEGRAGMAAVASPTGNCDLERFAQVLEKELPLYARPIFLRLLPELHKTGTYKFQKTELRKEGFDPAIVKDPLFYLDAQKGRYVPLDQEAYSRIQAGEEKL
Chain of UniProt Q969G3 (Q969G3 whole entry, looked up): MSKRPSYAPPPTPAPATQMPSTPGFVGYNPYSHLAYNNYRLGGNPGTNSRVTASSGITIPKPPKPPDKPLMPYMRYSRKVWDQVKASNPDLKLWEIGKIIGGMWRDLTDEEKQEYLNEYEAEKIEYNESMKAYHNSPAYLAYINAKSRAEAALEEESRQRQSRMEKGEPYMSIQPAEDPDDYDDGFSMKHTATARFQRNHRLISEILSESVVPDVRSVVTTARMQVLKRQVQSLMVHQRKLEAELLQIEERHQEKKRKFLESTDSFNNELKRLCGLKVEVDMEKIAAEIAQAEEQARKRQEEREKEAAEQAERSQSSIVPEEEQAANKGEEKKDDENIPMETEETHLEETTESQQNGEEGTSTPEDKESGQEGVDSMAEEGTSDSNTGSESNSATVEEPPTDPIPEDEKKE
Chain of UniProt Q15833 (Q15833 whole entry, looked up): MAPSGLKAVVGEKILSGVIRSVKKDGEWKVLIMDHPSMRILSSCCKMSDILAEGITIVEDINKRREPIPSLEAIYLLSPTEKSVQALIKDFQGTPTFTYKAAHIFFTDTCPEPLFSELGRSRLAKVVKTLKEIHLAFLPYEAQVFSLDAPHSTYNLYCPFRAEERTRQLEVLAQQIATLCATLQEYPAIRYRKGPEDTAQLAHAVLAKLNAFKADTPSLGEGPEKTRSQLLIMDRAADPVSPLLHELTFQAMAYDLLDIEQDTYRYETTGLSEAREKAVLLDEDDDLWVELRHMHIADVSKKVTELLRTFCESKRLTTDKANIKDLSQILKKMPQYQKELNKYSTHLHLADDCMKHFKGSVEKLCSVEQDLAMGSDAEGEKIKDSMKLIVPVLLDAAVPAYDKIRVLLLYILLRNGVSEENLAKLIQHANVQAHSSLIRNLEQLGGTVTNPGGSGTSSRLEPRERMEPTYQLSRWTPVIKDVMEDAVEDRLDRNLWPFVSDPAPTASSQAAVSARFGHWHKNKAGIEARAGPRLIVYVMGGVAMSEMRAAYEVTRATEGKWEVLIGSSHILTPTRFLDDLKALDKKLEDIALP
Chain of UniProt Q969S0 (Q969S0 whole entry, looked up): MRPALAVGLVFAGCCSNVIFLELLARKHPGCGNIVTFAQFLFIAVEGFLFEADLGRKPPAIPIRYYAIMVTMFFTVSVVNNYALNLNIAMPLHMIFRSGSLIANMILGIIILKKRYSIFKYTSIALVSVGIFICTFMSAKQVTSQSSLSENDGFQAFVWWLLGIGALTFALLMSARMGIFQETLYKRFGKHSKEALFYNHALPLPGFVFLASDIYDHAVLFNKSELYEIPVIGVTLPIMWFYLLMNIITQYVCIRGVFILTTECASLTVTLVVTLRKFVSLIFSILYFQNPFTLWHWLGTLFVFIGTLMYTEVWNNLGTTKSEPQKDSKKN

Row | Target | log2 fold change [1] | log2 fold change [2] | log2 fold change [3] | log2 fold change [4] | log2 fold change (entinostat) | log2 fold change (vorinostat) | log2 fold change (citarinostat) | log2 fold change (silmitasertib) | log2 fold change [5] | log2 fold change [6] | log2 fold change (entospletinib)
1 | TEX264 (UniProt Q9Y6I9) | 0.548 (active) | -0.001 | 0.215 | -0.033 | 0.006 | -0.012 | -0.054 | 0.02 | -0.093 | 0.515 | 0.601 (active)
2 | SSB (UniProt P05455) | -0.018 | -0.181 | -0.01 | -0.091 | 0.039 | 0.085 | 0.02 | -0.035 | -0.089 | -0.085 | -0.051
3 | STXBP2 isoform 3 (UniProt Q15833) | -0.084 | -0.066 | -0.12 | -0.051 | 0.035 | 0.105 | 0.046 | 0.112 | 0.141 | 0.036 | 0.099
4 | SLC29A3 (UniProt Q9BZD2) | -0.098 | -0.124 | -0.304 | 0.04 | -0.022 |  | -0.123 | 0.047 | 0.142 | -0.033 | 0.023
5 | SLC7A6 (UniProt Q92536) | -0.07 | 0.089 | 0.06 | -0.017 | -0.029 | -0.003 | 0.026 | 0.007 | -0.135 | -0.049 | 0.031
6 | STK38 (UniProt Q15208) | -0.072 | -0.077 | -0.11 | -0.062 | 0.129 | 0.016 | 0.097 | 0.061 | 0.004 | -0.086 | -0.033
7 | SLC30A10 (UniProt Q6XR72) | -0.035 | 0.088 | 0.084 | 0.133 | -0.003 | -0.215 | -0.008 | -0.05 | -0.005 | -0.432 (active) | 0.01
8 | SLC27A4 (UniProt Q6P1M0) | -0.086 | -0.043 | -0.034 | 0.016 | -0.024 | 0 | 0.043 | 0.022 | -0.073 | -0.1 | -0.027
9 | STK39 (UniProt Q9UEW8) | -0.064 | 0.034 | -0.146 | -0.028 | 0.069 | 0.063 | 0.051 | 0.003 | 0.003 | -0.072 | -0.007
10 | SURF2 (UniProt Q15527) | 0.019 | 0.076 | 0.033 | 0.088 | -0.012 | -0.009 | 0.06 | 0.079 | -0.004 | -0.018 | 0.047
11 | SLC35F6 (UniProt Q8N357) | -0.068 | 0.045 | -0.161 | 0.005 | -0.185 |  | -0.026 | 0.023 | 0.074 | 0.025 | -0.011
12 | SMARCE1 (UniProt Q969G3) | 0.05 | 0.096 | 0.218 | 0.707 | 0.076 | 0.088 | 0 | 0.211 | -0.008 | -0.016 | -0.117
13 | SYNE2 isoform 2 (UniProt Q8WXH0) | -0.229 | -0.172 | 0.087 | -0.134 | -0.125 | 0.072 | 0.053 | -0.056 |  | 0.03 | -0.069
14 | TACC2 (UniProt O95359) | -0.013 | -0.027 | -0.052 | -0.187 | 0.035 | -0.033 | 0.003 | 0.116 |  | -0.073 | -0.009
15 | TBRG4 (UniProt Q969Z0) | -0.103 | -0.172 | -0.58 | -0.255 | 0.214 | 0.201 | 0.128 | 0.074 | -0.191 | -0.086 | -0.027
16 | THRAP3 (UniProt Q9Y2W1) | -0.02 | -0.076 | -0.153 | -0.037 | 0.024 | 0.021 | 0.005 | -0.169 | -0.026 | -0.257 | 0.09
17 | SLIRP (UniProt Q9GZT3) | -0.121 | -0.106 | -0.041 | -0.062 | 0.127 | -0.055 | 0.023 | -0.016 | -0.129 | -0.129 | 0.134
18 | SUN1 isoform 9 (UniProt O94901) | -0.035 | -0.073 | -0.028 | 0.102 | 0.18 | 0.06 | -0.115 | -0.009 | -0.226 | 0.075 | -0.064
19 | SLC35B4 (UniProt Q969S0) | -0.006 | -0.052 | -0.094 | -0.072 | -0.002 |  | -0.009 | -0.034 | -0.069 | -0.06 | 0.033
20 | SOAT1 (UniProt P35610) | -0.073 | -0.049 | -0.171 | -0.045 | 0.029 | -0.063 | 0.112 | 0.084 | -0.098 | -0.185 | 0.079
21 | STX7 (UniProt O15400) | 0.036 | -0.02 | -0.072 | 0.011 | -0.028 | -0.093 | -0.002 | 0.017 | -0.006 | 0.079 | 0.02
22 | STARD3 (UniProt Q14849) | 0.014 | 0.079 | -0.236 | -0.073 | 0.004 | -0.021 |  | 0.053 | -0.003 |  | 
23 | SLC39A11 (UniProt Q8N1S5) | 0 | -0.027 | -0.085 | 0.024 | -0.016 | -0.063 | -0.059 | 0.078 |  | -0.122 | -0.458 (active)
24 | SPAST (UniProt Q9UBP0) | 0.027 | -0.003 | -0.12 | -0.109 | 0.075 | 0.033 | 0.058 | 0.028 | -0.035 | -0.029 | 0
25 | SLC44A2 isoform 2 (UniProt Q8IWA5) | -0.086 | 0.168 | 0.128 | 0.05 | -0.06 | -0.006 | 0.091 | -0.071 | -0.075 | -0.289 | -0.085
26 | SMPD4 isoform 4 (UniProt Q9NXE4) | -0.008 | -0.075 | -0.141 | -0.059 | 0.033 | 0.084 | -0.039 | 0.085 | 0.012 | 0.268 | 0.143
27 | TFRC (UniProt P02786) | -0.021 | -0.031 | -0.823 (active) | -0.001 | -0.008 | -0.02 | 0.062 | 0.006 | -0.023 | -0.071 | 0.022
28 | SNX15 (UniProt Q9NRS6) | 0.106 | -0.135 | -0.048 | -0.133 | 0.061 | 0.436 (active) | 0.113 | 0.276 |  | -0.073 | 0.124
